Among the data in PubChem BioAssay AID651704 (Broad Institute, 2012) are inhibition values, retold here.

Screen size: about 350,000 compounds; about 1,600 (0.46%) were called active.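 The calls were made as follows: active = every replicate reaching a set inhibition limit, whatever the replicate mean (cut at about 25% in these data); inconclusive = mean inhibition reaches that limit but some replicates miss it; inactive = the rest.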 What follows is part of a selection rich in actives, with near analogues and random picks from the rest.

The target of the experiment is Protein AF-9 (Homo sapiens) (UniProt P42568). Briefly: inhibitors of AF4 peptide binding to AF9, primary screen, biochemical, AlphaScreen, biotin-AF4 peptide, FLAG-AF9, single point (AID 651704).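 Also: 0% = plate neutral control median and 100% = total signal loss.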 The following applies: at 10 µM, active compounds read high. In general terms: Alpha assays give light when donor and acceptor beads are brought close together.
Protein AF-9 (Homo sapiens), sequence (P42568 whole entry, looked up): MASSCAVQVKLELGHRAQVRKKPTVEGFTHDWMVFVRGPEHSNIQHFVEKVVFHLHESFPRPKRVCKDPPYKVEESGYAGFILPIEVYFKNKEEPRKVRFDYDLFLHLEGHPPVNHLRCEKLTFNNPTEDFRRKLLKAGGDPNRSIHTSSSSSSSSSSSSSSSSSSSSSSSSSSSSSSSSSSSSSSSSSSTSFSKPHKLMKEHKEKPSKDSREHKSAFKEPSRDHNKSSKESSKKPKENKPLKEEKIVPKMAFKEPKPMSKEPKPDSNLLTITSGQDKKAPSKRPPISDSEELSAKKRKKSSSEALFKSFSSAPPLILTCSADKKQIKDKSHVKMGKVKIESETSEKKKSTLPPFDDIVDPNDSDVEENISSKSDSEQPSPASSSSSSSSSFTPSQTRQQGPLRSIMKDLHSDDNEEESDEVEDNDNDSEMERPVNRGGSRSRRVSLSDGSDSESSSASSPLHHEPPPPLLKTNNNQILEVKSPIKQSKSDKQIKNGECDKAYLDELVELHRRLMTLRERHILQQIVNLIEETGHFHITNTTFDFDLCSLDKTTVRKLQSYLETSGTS
With `Cc1ccccc1C(=O)Nc1ccc(N2CCCCCC2)cc1`, the inhibition (as a rule, the change of the read-out against control, counted positive when it falls) was 27.9% (active).

`Cc1cc2oc(=O)cc(CN3CCN(Cc4ccccc4)CC3)c2cc1C`: the inhibition was 2.48% (inactive).

Consider `CCS(=O)(=O)N1CCC(N2CCN(c3ccccc3)CC2)CC1`, for which the inhibition is -4.72% (inactive). `C[C@H](CO)N1C[C@H](C)[C@H](CN(C)CC2CCCCC2)OCCCC[C@H](C)Oc2ccc(NC(=O)c3ccncc3)cc2C1=O`: the inhibition is -4.16% (inactive).

For `O=C(c1cccc(F)c1)N1CC[C@@H]2[C@H](CO)Nc3ccc(C#Cc4ccccc4)cc3[C@@H]21`, the inhibition is -0.355% (inactive). To `O=C(Nc1ccccc1)N1CC(=O)N2[C@@H](CO)[C@H](c3ccc(C#CC4CCCC4)cc3)[C@@H]2C1` belongs 7.61% (inactive); to `Cc1noc(C)c1COc1ccc(C(=O)NCCOc2ccccc2)cc1`, -1.51% (inactive); to `CCC(=O)N1C[C@H](C)[C@H](OC)CN(C)C(=O)c2cc(NC(=O)Nc3cccc(F)c3)ccc2OC[C@@H]1C`, 2.75% (inactive). In the case of `Cc1ccc(N2CC(C(=O)NCCS(=O)(=O)N3CCN(c4ccccc4)CC3)CC2=O)cc1` (stereo not given), the inhibition is 0.43% (inactive). For `CC(C)CC#Cc1ccc2c(c1)O[C@@H](CN(C)C(=O)Nc1ccccc1F)[C@@H](C)CN([C@@H](C)CO)S2(=O)=O`, the inhibition was 1.25% (inactive). For the molecule `CCCC#Cc1ccc([C@H]2[C@@H](CO)N3C(=O)CN(C(=O)c4ccncc4)C[C@H]23)cc1`, the inhibition is -2.78% (inactive). In the case of `O=C(c1ccccn1)N1CC2(C1)[C@@H](c1ccccc1)[C@@H](CO)N2C(=O)C1CCC1`, the inhibition was 0.755% (inactive). As to `C[C@@H]1CN([C@@H](C)CO)C(=O)c2cc(N(C)C)ccc2O[C@@H](C)CCCCO[C@H]1CN(C)Cc1ccncc1`, the inhibition is -1.22% (inactive).

As to `C=Cn1cc[n+](CC(=O)c2ccc(OC)c(OC)c2)c1`, the inhibition was 28.8% (active). Consider `CN(C)CC(=O)N1[C@H](C#N)[C@H](c2ccccc2-c2cccc(C(=O)N(C)C)c2)[C@@H]1CO`, for which the inhibition was -2.16% (inactive). On to `O=C(NCCc1ccc(C(F)(F)F)cc1)c1ccc2c(c1)OCO2`, for which the inhibition is -0.679% (inactive). Regarding `CN(C)C(=O)c1cccc(-c2ccc([C@H]3[C@H](CO)N4C(=O)CN(C(=O)C5CCCCC5)C[C@@H]34)cc2)c1`, the inhibition is -3% (inactive). As for `COc1ccc(C#Cc2ccc([C@H]3[C@H]4CN(C(=O)c5ccncc5)CC(=O)N4[C@H]3CO)cc2)cc1`, the inhibition is -4.11% (inactive).

Regarding `O=C(C[C@@H]1CC[C@@H]2[C@H](COC[C@@H](O)CN2S(=O)(=O)c2ccccc2)O1)NCC1CCCCC1`, the inhibition was 33.9% (active).

Consider `COc1ccccc1NC(=O)Nc1nc(CC(=O)Nc2ccccc2F)cs1`, for which the inhibition was 0.499% (inactive).
